Our source for the Potency values is PubChem BioAssay (Tox21).

Unmarked numbers belong to inactive results. Results filed as inconclusive are left out. The source made the active and inactive calls. Unless noted, calls follow the shape of the full dose curve.

Experiment [1] can be described thus: Nuclear factor erythroid 2-related factor 2/antioxidant responsive element (Nrf2/ARE) small molecule agonists: qHTS cell viability counter screen in human keratinocytes (AID 1919968; active = well fitted curve in the direction sought with a large enough effect in the repeat runs; an effect the other way counts as inactive or inconclusive; also: nearly all actives have a fitted effect of over 55% in size; also: potency is read from the fitted curve at half-maximal effect). The procedure, abridged:
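After a 5 h attachment period, ARE-reporter keratinocytes were dosed with compounds in DMSO and then cultured 23 h at 37 C. Cell viability came from CellTiter-Fluor signal read after a further 1 h.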

Experiment [2] in a line: Nuclear factor erythroid 2-related factor 2/antioxidant responsive element (Nrf2/ARE) small molecule agonists: luciferase reporter gene qHTS assay in human keratinocytes (AID 1919969). Also: nearly all actives have a fitted effect of over 35% in size. Also: potency is read from the fitted curve at half-maximal effect.
Experiment [3] deals with Gonadotropin-releasing hormone receptor (Homo sapiens) (UniProt P30968). In words: Human gonadotropin-releasing hormone receptor (GnRHR) small molecule agonists, calcium flux assay in GnRHR-HEK293 cells (AID 1920063). Also: nearly all actives have a fitted effect of over 35% in size. An outline of the steps: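 We seeded human GnRHR-expressing HEK293 cells for 18 hours, loaded them with calcium dye for an hour at 37 C, added test compounds, and recorded fluorescence intensity kinetically for three minutes.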
Sequence of Gonadotropin-releasing hormone receptor (Homo sapiens) (P30968 whole entry, looked up): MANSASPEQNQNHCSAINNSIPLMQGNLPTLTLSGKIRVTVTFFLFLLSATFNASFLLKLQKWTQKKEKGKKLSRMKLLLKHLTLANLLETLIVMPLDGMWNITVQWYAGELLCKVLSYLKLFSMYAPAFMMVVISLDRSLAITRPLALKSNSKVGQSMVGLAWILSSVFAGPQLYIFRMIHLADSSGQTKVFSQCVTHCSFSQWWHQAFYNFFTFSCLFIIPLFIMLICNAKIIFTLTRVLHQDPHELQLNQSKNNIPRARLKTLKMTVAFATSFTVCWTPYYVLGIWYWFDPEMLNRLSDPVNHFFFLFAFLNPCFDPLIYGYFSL
(In general: Calcium assays in cells follow changes in intracellular calcium, usually with a dye or a luminescent sensor.)

In experiment [4] the target is KiSS-1 receptor (Homo sapiens) (UniProt Q969F8). In words: Human kisspeptin (KISS1R) small molecule agonists, calcium flux assay in KISS1R-HEK293 cells (AID 1920064; active = well fitted curve in the direction sought with a large enough effect in the repeat runs; an effect the other way counts as inactive or inconclusive). An outline of the steps: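 Kinetic calcium assay, 1 s sampling over 3 min at Ex/Em 480/540, in HEK293 cells engineered with human KISS1R; compounds delivered in DMSO after 1 h dye loading.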
Sequence of KiSS-1 receptor (Homo sapiens) (Q969F8 whole entry, looked up): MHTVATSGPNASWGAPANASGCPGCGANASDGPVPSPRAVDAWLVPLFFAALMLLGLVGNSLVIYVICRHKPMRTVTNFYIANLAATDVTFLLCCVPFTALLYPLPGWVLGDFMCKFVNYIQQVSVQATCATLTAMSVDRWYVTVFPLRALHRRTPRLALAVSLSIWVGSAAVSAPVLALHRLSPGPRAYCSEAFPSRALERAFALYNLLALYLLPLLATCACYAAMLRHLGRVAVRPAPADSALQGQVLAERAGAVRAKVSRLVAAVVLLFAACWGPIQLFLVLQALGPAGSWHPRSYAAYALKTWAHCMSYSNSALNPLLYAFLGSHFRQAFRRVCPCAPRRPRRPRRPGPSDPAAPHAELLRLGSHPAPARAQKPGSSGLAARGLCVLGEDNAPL
Experiment [5] in a line: G protein-coupled receptor (GPCR) small molecule agonists, calcium flux assay: HEK293 wild type cell line counter screen (AID 1920065). The procedure, abridged: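 Calcium-sensitive dye, loaded 1 h at 37 C into cells cultured 18 h, reports compound-evoked calcium release as fluorescence (Ex/Em 480/540), measured over 3 min. Agonist mode; 15-point titrations, triplicate.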

Experiment [6] is described as follows: p53 small molecule agonists, cell-based qHTS assay with human liver microsomes (AID 1963577). Also: potency is read from the fitted curve at half-maximal effect. An outline of the steps:
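p53RE-bla cells, 4,000/well, compound added after 5 h, with human liver microsomes 0.5 mg/mL and NADPH 0.5 mg/mL final; 16 h at 37 C, then LiveBLAzer 2 h RT, fluorescence.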
On the technique in general: qHTS replaces the single test concentration by a dilution series.

Experiment [7] can be described thus: p53 small molecule agonists, cell-based qHTS assay with rat liver microsomes (AID 1963578). The procedure, abridged: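 p53RE-bla cells, 4,000/well, pre-incubated 5 h, then given compounds plus rat liver microsomes (0.5 mg/mL final) and NADPH (0.5 mg/mL final). Incubation 16 h at 37 C; beta-lactamase reporter read by LiveBLAzer fluorescence after 2 h at room temperature.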

A short description of experiment [8]: p53 small molecule agonists, cell-based qHTS assay: qHTS cell viability counter screen (AID 1963581). Also: nearly all actives have a fitted effect of over 45% in size. Also: potency is read from the fitted curve at half-maximal effect. An outline of the steps: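 Following 5 h attachment, HCT-116 p53RE-bla cells took up compound for 16 h at 37 C; the reporter was read with B/G FRET substrate (2 h RT), and viability then via CellTiter-Glo ATP luminescence.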
Experiment [9] deals with 5-hydroxytryptamine receptor 2A (Homo sapiens) (UniProt P28223). In words: 5-hydroxytryptamine receptor 2A (HTR2A) small molecule antagonists, cell-based qHTS assay (AID 1963586). Also: nearly all actives have a fitted effect of over 45% in size. The procedure, abridged:
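Antagonist-mode intracellular calcium assay: DOI (4 nM) added after 5 min compound pre-incubation at room temperature to dye-loaded HTR2A-CHO cells. Fluorescence followed for 3 min, sampled every second.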

Experiment [10] has as its target Muscarinic acetylcholine receptor M1 (Homo sapiens) (UniProt P11229). In words: Cholinergic receptor muscarinic 1 (CHRM1) small molecule agonists, cell-based qHTS assay (AID 1963589). Also: nearly all actives have a fitted effect of over 35% in size. The procedure, abridged: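 Measures agonist-induced intracellular calcium rise. Stable human CHRM1 CHO line, 1 h dye load at 37 C, compounds from DMSO, kinetic fluorescence read.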

The target in experiment [11] is Beta-2 adrenergic receptor (Homo sapiens) (UniProt P07550). In words: Adrenergic beta2 receptor (ADRB2) small molecule antagonists, cell-based qHTS assay (AID 1963592). Also: series mostly up to about 92 µM; nearly all actives have a fitted effect of over 50% in size. The procedure, abridged: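 Cells (CHO, stable ADRB2 overexpression) incubated 18-20hr at 37C; compounds added from DMSO; agonist mix (1nM isoproterenol, 100uM IBMX, 25uM Ro-20-1724) added; 0.5hr RT; d2-cAMP and anti-cAMP-cryptate added; 1hr RT; 665/615 nm read.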
Sequence of Beta-2 adrenergic receptor (Homo sapiens) (P07550 whole entry, looked up): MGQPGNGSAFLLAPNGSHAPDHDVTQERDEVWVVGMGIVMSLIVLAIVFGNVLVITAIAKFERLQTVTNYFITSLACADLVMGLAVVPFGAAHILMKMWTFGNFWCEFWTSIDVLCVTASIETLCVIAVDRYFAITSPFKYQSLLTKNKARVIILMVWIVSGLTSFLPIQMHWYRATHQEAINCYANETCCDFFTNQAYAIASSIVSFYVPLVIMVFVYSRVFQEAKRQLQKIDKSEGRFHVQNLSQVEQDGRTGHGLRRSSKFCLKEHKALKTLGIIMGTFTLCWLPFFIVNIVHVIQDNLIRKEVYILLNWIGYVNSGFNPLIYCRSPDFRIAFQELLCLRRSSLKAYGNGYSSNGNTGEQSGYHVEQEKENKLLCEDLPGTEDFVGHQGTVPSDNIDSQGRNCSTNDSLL

For experiment [12], the target named is D(2) dopamine receptor (Homo sapiens) (UniProt P14416). In words: Dopamine D2 receptor (DRD2) small molecule agonists, cell-based qHTS assay (AID 1963594). Also: nearly all actives have a fitted effect of over 35% in size. The procedure, abridged:
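HEK293 cells stably expressing human DRD2, pre-treated with PDE inhibitor Ro20-1724 (0.1 mM final) and compound 10 min at room temperature, then stimulated with NKH477 (200nM […]) for 30 min. cAMP read by HTRF (665/620 nm).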

Experiment [13] addresses 5-hydroxytryptamine receptor 2A (Homo sapiens) (UniProt P28223). In words: 5-hydroxytryptamine receptor 2A (HTR2A) small molecule agonists, cell-based qHTS assay (AID 1963587). Also: nearly all actives have a fitted effect of over 30% in size. An outline of the steps: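 CHO cells stably expressing human HTR2A, plated 18 h, loaded with calcium dye 1 h at 37 C. Agonist mode: compounds added and intracellular calcium fluorescence recorded kinetically for 2 min at 1 sec intervals.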

For experiment [14], the target named is D(2) dopamine receptor (Homo sapiens) (UniProt P14416). In words: Dopamine D2 receptor (DRD2) small molecule antagonists, cell-based qHTS assay (AID 1963595; active = well fitted inhibition curve with a large enough effect in the signal ratio in the repeat runs, with a control signal flat; the % refers to the signal ratio). The procedure, abridged: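 HTRF cAMP read-out at 665 and 620 nm emission (340 nm excitation). Antagonist mode: compounds were tested against 12 nM quinpirole in DRD2-HEK293 cells, with 200 nM NKH477 raising cAMP and 0.1 mM Ro20-1724 blocking its breakdown.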
Sequence of D(2) dopamine receptor (Homo sapiens) (P14416 whole entry, looked up): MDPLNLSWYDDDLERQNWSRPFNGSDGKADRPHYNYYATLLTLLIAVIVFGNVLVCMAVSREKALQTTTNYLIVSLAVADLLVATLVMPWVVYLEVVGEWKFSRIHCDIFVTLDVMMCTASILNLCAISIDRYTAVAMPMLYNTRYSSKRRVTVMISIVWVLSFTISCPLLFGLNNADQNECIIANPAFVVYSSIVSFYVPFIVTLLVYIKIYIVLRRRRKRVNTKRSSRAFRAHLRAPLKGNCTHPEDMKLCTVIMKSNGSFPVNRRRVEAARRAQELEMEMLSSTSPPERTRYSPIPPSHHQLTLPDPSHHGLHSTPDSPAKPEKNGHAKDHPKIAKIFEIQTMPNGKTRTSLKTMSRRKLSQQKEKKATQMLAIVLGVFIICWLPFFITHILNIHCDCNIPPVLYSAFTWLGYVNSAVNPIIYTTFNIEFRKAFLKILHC

A short description of experiment [15]: p53 small molecule agonists, cell-based qHTS assay with human liver microsomes: qHTS cell viability counter screen (AID 1963579). Also: nearly all actives have a fitted effect of over 45% in size. An outline of the steps:
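p53RE-bla cells, 4,000/well, dosed 5 hours after plating, with human liver microsomes (0.5 mg/mL final) plus NADPH (0.5 mg/mL final), 16 hours at 37 C. Viability read as CellTiter-Glo luminescence after 30 min at room temperature.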

The nature of experiment [16]: p53 small molecule agonists, cell-based qHTS assay with rat liver microsomes: qHTS cell viability counter screen (AID 1963580). Also: nearly all actives have a fitted effect of over 45% in size. An outline of the steps: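 p53RE-bla HCT-116 cells were exposed 16 h at 37 C to compounds with rat liver microsomes (0.5 mg/mL) and NADPH (0.5 mg/mL). Viability was measured in the same wells as ATP content by CellTiter-Glo luminescence.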

The nature of experiment [17]: p53 small molecule agonists, cell-based qHTS assay (AID 1963582; active = well fitted activation curve with a large enough effect in the signal ratio in the repeat runs, not every such curve was filed as active; the % refers to the signal ratio). An outline of the steps:
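In this cell-based concentration-response screen, a p53 response element drives beta-lactamase; cells received DMSO-borne compounds after 5 h culture and were incubated a further 16 h before FRET substrate development.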

In experiment [18] the target is Muscarinic acetylcholine receptor M1 (Homo sapiens) (UniProt P11229). In words: Cholinergic receptor muscarinic 1 (CHRM1) small molecule antagonists, cell-based qHTS assay (AID 1963588). Also: nearly all actives have a fitted effect of over 40% in size. The procedure, abridged: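 CHRM1-CHO calcium-flux assay, antagonist mode. Cells were seeded 18 h, dye-loaded 1 h at 37 C and given compound for 5 min at RT, then acetylcholine was added at 50nM. FDSS fluorescence was read 3 min; 15 concentrations, three runs.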
Sequence of Muscarinic acetylcholine receptor M1 (Homo sapiens) (P11229 whole entry, looked up): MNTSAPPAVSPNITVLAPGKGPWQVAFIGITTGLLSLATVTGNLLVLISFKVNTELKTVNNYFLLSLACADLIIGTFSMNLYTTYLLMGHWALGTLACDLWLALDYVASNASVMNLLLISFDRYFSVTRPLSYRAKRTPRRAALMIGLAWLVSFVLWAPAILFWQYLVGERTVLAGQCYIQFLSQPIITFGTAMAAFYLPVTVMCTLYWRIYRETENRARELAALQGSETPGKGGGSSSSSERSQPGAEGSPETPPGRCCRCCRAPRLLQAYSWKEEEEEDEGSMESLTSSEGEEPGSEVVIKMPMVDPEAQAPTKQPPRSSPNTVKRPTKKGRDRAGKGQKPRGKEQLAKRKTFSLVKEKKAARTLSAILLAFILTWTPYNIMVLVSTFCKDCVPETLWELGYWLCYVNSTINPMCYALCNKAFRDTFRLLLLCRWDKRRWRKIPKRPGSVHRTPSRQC

Experiment [19] can be described thus: cAMP Responsive Elements (CRE) small molecule agonists, cell-based qHTS assay (AID 1963590). An outline of the steps:
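A CRE-responsive beta-lactamase reporter in HEK 293T cells was used. Treatment ran 3 h at 37 C; detection used LiveBLAzer B/G FRET substrate for 2 h at room temperature.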

Experiment [20] in a line: cAMP Responsive Elements (CRE) small molecule antagonists, cell-based qHTS assay (AID 1963591; active = well fitted inhibition curve with a large enough effect in the signal ratio in the repeat runs, not every such curve was filed as active; the % refers to the signal ratio). The procedure, abridged: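 HEK293T cells carrying a CRE-driven beta-lactamase reporter receive compound and NKH477 (0.25 uM final) for 3 h. Fluorescence from LiveBLAzer B/G FRET substrate is read after 2 h at room temperature.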

Sequence of 5-hydroxytryptamine receptor 2A (Homo sapiens) (P28223 whole entry, looked up): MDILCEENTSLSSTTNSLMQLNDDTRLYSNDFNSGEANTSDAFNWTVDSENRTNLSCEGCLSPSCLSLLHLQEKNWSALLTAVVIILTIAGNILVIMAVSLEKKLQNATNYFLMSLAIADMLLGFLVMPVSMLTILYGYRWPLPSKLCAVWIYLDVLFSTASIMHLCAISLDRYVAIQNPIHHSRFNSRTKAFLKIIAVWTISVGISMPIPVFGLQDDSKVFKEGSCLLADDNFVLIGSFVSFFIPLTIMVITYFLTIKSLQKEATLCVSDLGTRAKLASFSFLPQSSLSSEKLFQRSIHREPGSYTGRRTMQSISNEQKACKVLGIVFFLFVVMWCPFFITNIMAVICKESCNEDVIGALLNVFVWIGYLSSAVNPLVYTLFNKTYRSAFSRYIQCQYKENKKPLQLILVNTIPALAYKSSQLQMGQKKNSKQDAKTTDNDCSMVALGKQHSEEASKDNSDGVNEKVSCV

Turning to `CCN1CCC2(CC1)COc1cc3c(cc12)N(C(=O)c1ccc(-c2ccc(-c4nnc(C)o4)cc2C)cc1)CC3`, the Potency was 25.2 µM (active) in experiment [1] and 42.2 µM (active) in experiment [8]. Moreover, the Potency result in experiment [2], in experiment [3], in [4], in experiment [5], in experiment [6] and in experiment [7] was “inactive” throughout. Further, the Potency result in experiment [9], in [10], in experiment [11] and in experiment [12] was “inactive” each time.
`O=C(Nc1ccccc1-c1ccc(Cl)cc1)c1cccnc1Cl`: the Potency result in experiment [1], in [3], in experiment [4], in experiment [5], in [6] and in experiment [7] was “inactive” each time. For the same molecule, the Potency entry in [13], in experiment [10] and in experiment [14] was “inactive” each time. For the same molecule, in [2], the Potency is 68.6 µM (active).
As to `C=CC(=O)OCCCCOC(=O)C=C`, the Potency is 61.1 µM (active) in experiment [1] and 24.3 µM (active) in [2]. Moreover, the Potency result in experiment [3], in experiment [4], in experiment [5], in experiment [6], in experiment [15] and in experiment [16] was “inactive” throughout. The Potency result in experiment [8], in experiment [17], in experiment [9], in experiment [18], in [11] and in experiment [12] was “inactive” each time.
In the case of `COP(N)(=S)Oc1ccccc1C(=O)OC(C)C` (stereo unspecified), the Potency result in [1], in experiment [2], in [3], in [4], in [5] and in [15] was “inactive” each time. Further, the Potency result in experiment [16], in experiment [8], in experiment [17], in [9], in experiment [13] and in experiment [18] was “inactive” in each case. Further, the Potency entry in [10], in [19], in [11], in experiment [12] and in [14] was “inactive” each time. For the same molecule, in experiment [6], the Potency was 18.2 µM (active).
Regarding `O=C=Nc1ccc(Cl)cc1`, the Potency entry in experiment [1], in experiment [3], in experiment [4], in experiment [5], in experiment [6] and in experiment [7] was “inactive” throughout. In addition, the Potency result in [16], in experiment [17], in [9], in experiment [13], in experiment [18] and in [10] was “inactive” in each case. For the same molecule, the Potency entry in [20], in [11] and in experiment [12] was “inactive” each time. Also, the Potency in [2] was 68.6 µM (active).
For the molecule `CCOC(=O)COc1cc(-c2nn(C)c(OC(F)F)c2Cl)c(F)cc1Cl`, the Potency result in [1], in [2], in experiment [3], in [4], in experiment [5] and in experiment [6] was “inactive” each time. Further, the Potency entry in experiment [7], in experiment [16], in experiment [8], in [9], in [13] and in experiment [10] was “inactive” in each case. The Potency entry in experiment [11] and in experiment [14] was “inactive” in each case.
For `N#CSCc1ccccc1`, the Potency result in experiment [1], in experiment [3], in experiment [4], in [5], in [6] and in experiment [7] was “inactive” throughout. Also, the Potency entry in experiment [8], in experiment [9], in experiment [13], in [18], in experiment [10] and in experiment [19] was “inactive” each time. Further, the Potency entry in experiment [11], in experiment [12] and in experiment [14] was “inactive” each time. Besides, the Potency in experiment [2] is 68.9 µM (active).
`O=[N+]([O-])c1ccc2ccc3cccc4ccc1c2c34`: the Potency entry in experiment [1], in experiment [3], in experiment [4], in experiment [5], in experiment [6] and in experiment [15] was “inactive” in each case. Further, the Potency result in [16], in [8], in [17], in experiment [18], in [10] and in experiment [19] was “inactive” each time. Moreover, the Potency entry in [20], in experiment [11] and in [12] was “inactive” in each case. The Potency in experiment [2] is 61.1 µM (active).
